Bioassay records deposited in PubChem by National Center for Advancing Translational Sciences (NCATS).
This is a sample that favours compounds with a hit; in the whole collection about 7% have one here.
Integrin act MD = qHTS for Activators of Integrin-Mediated Alleviation for Muscular Dystrophy. AID 624291, 2012. Potency, µM (titrated, usually from 38.3 µM), for inactives: top-dose activation, most hits filed as activators. 0.064% of 350,000 active. alpha7betagal myoblasts, beta-gal FDG fluorescence, 48 h;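 also: potency is read from the fitted curve at half-maximal effect; 100% = response of the positive control SU9516; nearly all actives have a fitted effect of over 60% in size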
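alpha7betagal+/- myoblasts (passage 13, 250/well) treated 48 h at 37C with compounds at 1:260 dilution of DMSO stock. Lysed, then beta-galactosidase activity read as FDG fluorescence (ex 480/em 540) after 30 min, with pre-read for autofluorescence.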
ATXN2 expr inh = Primary qHTS for Inhibitors of ATXN expression. HEK-293 ATXN2-luciferase reporter, luminescence, 24 h. Potency, µM (top dose mostly 57 µM), without a hit: at the top dose activity change, negative = inhibition, actives largely listed as inhibitors. 0.72% of 360,000 active; also: potency is read from the fitted curve at half-maximal effect; % is scaled to controls: 0 for no effect and ±100 for the full control effect; nearly all actives have a fitted effect of over 55% in size
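qHTS (up to 57 uM final) was run with 24 h compound exposure of reporter cells at 37 °C. Each well was multiplexed: SteadyGlo luminescence measured ATXN2-luciferase expression after a fluorogenic Gly-Phe-AFC viability readout (25 uM final).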
S2 tox = Viability Counterscreen for Primary qHTS for Inhibitors of ATXN expression | S2 cells (HEK-293 line with an ATXN2-luciferase reporter) viability, CellTiter-Fluor protease fluorescence, 24 h | Potency, µM (doses to about 56.7 µM), most hits filed as cytotoxic | 0.49% of 400,000 active | AID 651635, 2014; also: potency is read from the fitted curve at half-maximal effect; nearly all actives have a fitted effect of over 40% in size
IL1B secr inh = qHTS for Inhibitors of Inflammasome Signaling: IL-1-beta AlphaLISA Primary Screen; THP-1 LPS/ATP IL-1B secretion, AlphaLISA, 16 h; hits give low values; activity change, % at 57.5 µM; 4.7% of 360,000 active; AID 743279, 2014; in the data active = activity change below about -50%; inconclusive = mostly about -30% to -49%; also: % is scaled to controls: 0 for no effect and ±100 for the full control effect
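Secreted IL-1B measured by AlphaLISA bead assay after 16 h compound exposure of THP-1 cells; compounds (final up to 57.5 uM) added 1 h before LPS (250 ng/mL) and ATP (1.25 mM) stimulation; lower signal means less secretion.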
DRD3 antagonist = qHTS of D3 Dopamine Receptor Antagonist: qHTS | D3R cells, DiscoveRx beta-arrestin luminescence, antagonist mode; hits give low values | max response, negative = inhibition, % | D(3) dopamine receptor (Homo sapiens), P35462 | 2.5% of 360,000 active | AID 652054, 2013; in the data active = max response below about -50%; inconclusive = no clear call, values can overlap the other calls; also: % is scaled to controls: 0 for no effect and ±100 for the full control effect
Target sequence (P35462 whole entry, looked up): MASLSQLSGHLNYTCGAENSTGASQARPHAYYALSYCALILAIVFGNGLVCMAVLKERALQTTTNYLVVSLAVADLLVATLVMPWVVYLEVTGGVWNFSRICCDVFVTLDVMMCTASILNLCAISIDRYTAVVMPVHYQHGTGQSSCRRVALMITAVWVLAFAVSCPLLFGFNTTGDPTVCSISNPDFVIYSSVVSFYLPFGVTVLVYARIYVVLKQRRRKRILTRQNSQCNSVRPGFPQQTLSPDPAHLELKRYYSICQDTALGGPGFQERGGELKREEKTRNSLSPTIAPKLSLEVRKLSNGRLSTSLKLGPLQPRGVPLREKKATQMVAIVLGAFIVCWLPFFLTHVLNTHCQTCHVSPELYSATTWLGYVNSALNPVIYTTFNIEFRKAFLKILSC
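Cells expressing the human receptor were seeded at 1500 cells/well, incubated overnight at 37 degrees C in 5% CO2, then exposed to library compounds with dopamine controls for 90 minutes at 37 degrees C before luminescent detection.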
DRD3 agonist = qHTS of D3 Dopamine Receptor Agonist: qHTS. max activation, %. AID 652048, 2013. D3R DiscoveRx beta-arrestin cells, luminescence, 90 min. D(3) dopamine receptor (Homo sapiens), P35462. 0.58% of 410,000 active; in the data active = max activation above about 30%; also: 0% is about no effect
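Cells at 1500/well, incubated overnight, then treated with pinned compounds (dopamine as control) for 90 min at 37 degrees C. DiscoveRx reagent added for 30 - 60 minutes at room temperature; luminescence read.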
* = called active by the depositor. Unless noted, calls follow the shape of the dose curve; as a rule, active = well fitted curve in the direction sought with a large enough effect; inconclusive = small, poorly fitted or top-dose-only effect, or another doubt; inactive = no such curve, though single readings can be large; an effect the other way counts as inactive or inconclusive.

Screening CCCCCCSc1nc(N)c2c3c(sc2n1)CCCC3C (stereo not drawn) returned DRD3 agonist 8.
Cc1ccc2cc3cc(C(=O)NC4CCCCC4)oc3nc2c1 was read as Integrin act MD -10%, S2 tox inactive, IL1B secr inh -6, DRD3 antagonist 7 and DRD3 agonist 0.
For CC(=O)c1ccc(S(=O)(=O)NCCC(=O)NC2CCN(Cc3ccccc3)CC2)cc1 the results were Integrin act MD -10%, ATXN2 expr inh -11%, S2 tox inactive, IL1B secr inh -87*, DRD3 antagonist -27 and DRD3 agonist -9.
For O=C1OCCC1Sc1nnc(-c2ccc(Cl)cc2Cl)o1 (stereo not drawn) the results were Integrin act MD 4%, ATXN2 expr inh 6.3µM*, S2 tox inactive, IL1B secr inh 14, DRD3 antagonist 4 and DRD3 agonist 2.
For O=C(COc1ccc(Cl)cc1Cl)Nc1ccccn1 the results were Integrin act MD 0%, ATXN2 expr inh 2.8µM*, S2 tox inactive, IL1B secr inh -22, DRD3 antagonist -12 and DRD3 agonist -13.
Screening COc1ccc(Nc2c3c(nc4ccc(C)cc24)CCC3)cc1 returned Integrin act MD -48%, ATXN2 expr inh inconclusive, S2 tox inconclusive, IL1B secr inh -13, DRD3 antagonist -23 and DRD3 agonist -14.
`COc1ccccc1NC(=O)COc1ccc(Br)cc1CNCCCN1CCOCC1` gave Integrin act MD 0%, ATXN2 expr inh -16%, S2 tox inactive, IL1B secr inh -15, DRD3 antagonist -20 and DRD3 agonist -18.
Screening OCCNCc1cc(Br)ccc1OCc1ccc(F)cc1 returned Integrin act MD -36%, ATXN2 expr inh -31%, S2 tox inactive, IL1B secr inh -81*, DRD3 antagonist 6 and DRD3 agonist -9.
`NC(=O)c1cccc(Nc2nc(C(N)COCc3ccccc3)cs2)n1` (stereo not drawn) gave ATXN2 expr inh -4%, S2 tox inactive, IL1B secr inh -26, DRD3 antagonist -65* and DRD3 agonist -2.
`COc1cc(CCNC2=CC(=O)c3ncccc3C2=O)ccc1O` gave Integrin act MD -46%, ATXN2 expr inh 24µM*, IL1B secr inh -71*, DRD3 antagonist 2 and DRD3 agonist 0.
`O=C(NCc1ccc(OC(F)(F)F)cc1)c1cccc2c1C(=O)c1ccc(N3CCCC3)cc1S2(=O)=O` gave Integrin act MD -4%, ATXN2 expr inh 9%, S2 tox inconclusive, IL1B secr inh 20, DRD3 antagonist -51* and DRD3 agonist -13.
For COC(=O)CCN(Cc1cc(OC)ccc1OC)S(=O)(=O)c1ccccc1Br the results were Integrin act MD -31%, ATXN2 expr inh 5%, S2 tox inactive, IL1B secr inh 0, DRD3 antagonist 1 and DRD3 agonist -1.
Cc1ccc(NCc2ccncc2)c(Br)c1 was read as Integrin act MD -12%, ATXN2 expr inh -2%, S2 tox inactive, IL1B secr inh 5, DRD3 antagonist 22 and DRD3 agonist 7.
For CS(=O)(=O)c1ccc(Cl)c(NC(=O)CSc2nnc(-c3cccs3)n2N)c1 the results were Integrin act MD 9%, ATXN2 expr inh 6%, S2 tox inconclusive, IL1B secr inh 3, DRD3 antagonist 6 and DRD3 agonist 2.
Screening CCOC(=O)c1c(CSc2ccccc2)n(C)c2cc(Br)c(OC)c(O)c12 returned Integrin act MD -13%, ATXN2 expr inh -28%, S2 tox inactive, IL1B secr inh -27, DRD3 antagonist 50 and DRD3 agonist 3.
Screening CCOc1ccc(NC(=O)c2ccc(NC(=S)NC3CCCCC3)cc2)cc1 returned Integrin act MD -40%, ATXN2 expr inh -37%, S2 tox inconclusive, IL1B secr inh -24, DRD3 antagonist -68* and DRD3 agonist -12.
For O=c1[nH]c(Nc2ccccn2)cc2ccccc12 the results were Integrin act MD -25%, ATXN2 expr inh 24%, S2 tox inactive, IL1B secr inh 24, DRD3 antagonist 0 and DRD3 agonist 3.
Screening CCOC(=O)c1c(CN2CCN(CC#N)CC2)n(C)c2cc(Br)c(OC)cc12 returned Integrin act MD 0%, ATXN2 expr inh inconclusive, S2 tox inactive, IL1B secr inh -63*, DRD3 antagonist 3 and DRD3 agonist 2.
CCOc1ccc(OCCC(=O)OCC(=O)Nc2ccc(C)c(S(=O)(=O)N3CCCCC3)c2)cc1 was read as Integrin act MD -18%, ATXN2 expr inh -1%, S2 tox inactive, IL1B secr inh -15, DRD3 antagonist 21 and DRD3 agonist -1.
Screening CC(C)C[C@H]1CNC(=S)N1CC1CCN(CCCC2CCCC2)CC1 returned Integrin act MD -24%, ATXN2 expr inh -8%, S2 tox inactive, IL1B secr inh inconclusive, DRD3 antagonist -63* and DRD3 agonist -44.
Screening Cc1cc2cc(C)c3nnc(SCC(=O)NCc4ccco4)n3c2cc1C returned Integrin act MD 5%, ATXN2 expr inh 3%, S2 tox inactive, IL1B secr inh -66*, DRD3 antagonist -3 and DRD3 agonist -1.
For COc1ccc(Nc2cc(=O)n(C3CCCCC3)c(=O)[nH]2)c(OC)c1 the results were Integrin act MD -13%, ATXN2 expr inh -11%, S2 tox inactive, IL1B secr inh -19, DRD3 antagonist -17 and DRD3 agonist 0.
`O=C(O)COc1ccc(/C=N/Nc2nc(Nc3ccccc3)nc(N3CCCCC3)n2)cc1` gave Integrin act MD -3%, ATXN2 expr inh 8%, S2 tox inactive, IL1B secr inh -23, DRD3 antagonist -50* and DRD3 agonist -27.
Screening CCN(Cc1ccncc1)C(=O)CC1C(=O)NCCN1Cc1ccc(F)c(F)c1 (stereo not drawn) returned Integrin act MD inconclusive, ATXN2 expr inh -2%, S2 tox inactive, IL1B secr inh 0, DRD3 antagonist -18 and DRD3 agonist -8.
`O=C(c1ccco1)N1CCN(Cc2c(Cl)cccc2Cl)CC1` gave Integrin act MD -48%, ATXN2 expr inh 46%, S2 tox inactive, IL1B secr inh 0, DRD3 antagonist -7 and DRD3 agonist -6.
For Cc1ccc(S(=O)(=O)N2CCN(Cc3nc4ccc(C)cc4o3)CC2)cc1 the results were ATXN2 expr inh 2%, S2 tox inactive and DRD3 agonist -21.
NC(=O)c1ccccc1OCC(=O)c1ccc(Cl)cc1 was read as Integrin act MD -22%, ATXN2 expr inh -2%, S2 tox inactive, IL1B secr inh -57*, DRD3 antagonist -29 and DRD3 agonist -4.
For CCC(C)NC(=O)C(=O)NCc1ccncc1 (stereo not drawn) the results were Integrin act MD 2%, ATXN2 expr inh -11%, S2 tox inactive, IL1B secr inh 14, DRD3 antagonist -22 and DRD3 agonist -19.
